# Test results from the supplement of paper PMC8699584.
# Structures can show the parent of a compound that is named as a salt. ± gives the standard deviation of the averaged measurements.
# Tested on: Molm13
# Assay: cell viability relative to DMSO control (bortezomib = 0%); higher = less growth inhibition
# Conditions: 10 nM; 72 h
# Outline: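 FLT3-ITD+ acute myeloid leukemia cells were dispensed onto a library of 679 approved and investigational compounds in 384-well plates, at 1000 cells per well in 50 µL and a single 10 nM dose, for 72 h. The screen was run in duplicate. Cell viability was read by CellTiter-Glo luminescence on an EnVision reader. Values were converted to percentages by per-plate linear regression between DMSO-treated cells (100%) and positive-control-treated cells (0%).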
row,SMILES,cell viability
1,CCN(CC)CCNC(=O)c1c(C)[nH]c(/C=C2\C(=O)Nc3ccc(F)cc32)c1C [Sunitinib Malate],83.1 ± 1.1%
2,O=C1NC(=O)/C(=C/c2ccc3c(c2)OCO3)S1,96 ± 3%
3,Cc1cc(CN2CCN(c3c(Br)cnc4nc(-c5ccc(N6CCN(C)CC6)cc5)[nH]c34)CC2)no1,85.6 ± 1.8%
4,CNC(=O)c1cc(Oc2ccc(NC(=O)Nc3cc(C(C)(C)C)nn3-c3ccc4ncccc4c3)c(F)c2)ccn1 [DCC-2036 (Rebastinib)],95.7 ± 1.2%
5,Cn1c(=O)n(-c2ccc(C(C)(C)C#N)cc2)c2c3cc(-c4cnc5ccccc5c4)ccc3ncc21,107 ± 2.7%
6,COc1ccc2c(c1)c(C1=C(c3c[nH]c4ccccc34)C(=O)NC1=O)cn2CCCN(C)C,85.4 ± 2%
7,C[C@@]1(C(=O)Nc2ccc(F)nc2)CCCN1c1nc(Nc2cc(C3CC3)n[nH]2)c2cccn2n1,117 ± 2.5%
8,Cc1ccc(C(=O)Nc2ccc(CN3CCN(C)CC3)c(C(F)(F)F)c2)cc1C#Cc1cnc2[nH]ncc2c1,-13.5 ± 5.7%
9,COc1cc2ncc(-c3ccccc3)nc2cc1OC,101 ± 4.1%
10,N#CC(=Cc1cc(Cl)cc(Cl)c1)c1cccnc1,116 ± 8.1%
11,CN(N=O)C(=O)N[C@@H](C=O)[C@@H](O)[C@H](O)[C@H](O)CO [Streptozocin],89.4 ± 24%
12,C[N+](C)(C)CC(=O)O [Betaine hydrochloride],86.4 ± 9.4%
13,O=c1sn(-c2cccc3ccccc23)c(=O)n1Cc1ccccc1 [Tideglusib],116 ± 9.5%
14,CC(C)=CCC[C@](C)(O[C@@H]1O[C@H](CO[C@@H]2O[C@H](CO)[C@@H](O)[C@H](O)[C@H]2O)[C@@H](O)[C@H](O)[C@H]1O)[C@H]1CC[C@]2(C)[C@@H]1[C@H](O)C[C@@H]1[C@@]3(C)CC[C@H](O[C@@H]4O[C@H](CO)[C@@H](O)[C@H](O)[C@H]4O)C(C)(C)[C@@H]3CC[C@]12C [Gypenoside XVII],95.8 ± 9.3%
15,FC(F)(F)c1ccc(CNc2ccc(Cc3c[nH]c4ncc(Cl)cc34)cn2)cn1,89.207 ± 0.064%
16,C=CC(=O)Nc1cc(Nc2nccc(-c3c[nH]c4ccccc34)n2)c(OC)cc1N(C)CCN(C)C,104 ± 7.9%
17,CC(C)CCN1c2nc(Nc3cc(F)c(O)c(F)c3)ncc2N(C)C(=O)C1C (stereo unspecified),100 ± 14%
18,COc1ccc2cc1Oc1ccc(cc1)C[C@H]1c3cc(c(OC)cc3CCN1C)Oc1c(O)c(OC)cc3c1[C@H](C2)N(C)CC3 [Fangchinoline],90.9 ± 1.6%

row,SMILES,cell viability
1,CC(C)=CCc1cc2c(cc1O)oc(=O)c1c3ccc(O)cc3oc21 [Psoralidin],111 ± 27%
2,N#C/C(=C(/N)Sc1ccc(N)cc1)c1ccccc1C(F)(F)F,108 ± 28%
3,CCS(=O)(=O)c1cccc(-c2cc(C(=O)NC3CCN(C)CC3)c(C)c3[nH]c4ncc(C)cc4c23)c1,75.1 ± 5.3%
4,C=CC(=O)Nc1cc2c(Nc3ccc(F)c(Cl)c3)ncnc2cc1OCCCN1CCOCC1 [Canertinib dihydrochloride],101 ± 3.2%
5,Cc1ccc(C(=O)Nc2ccc(CN3CCN(C)CC3)c(C(F)(F)F)c2)cc1C#Cc1cnc2cccnn12,6.99 ± 13%
6,CC(C)c1ccc2oc3nc(N)c(C(=O)O)cc3c(=O)c2c1 [Amlexanox],96.8 ± 11%
7,CC(C)(C)[Si](C)(C)Oc1ccc2oc(=O)c3c(c2c1)CCCN3,108 ± 12%
8,COc1cc(OC)c(/C=C/S(=O)(=O)Cc2ccc(OC)c(NCC(=O)O)c2)c(OC)c1,99.3 ± 23%
9,Oc1ccc(Nc2nc(-c3ccc(Cl)cc3)cs2)cc1 [Sphingosine Kinase Inhibitor 2],101 ± 17%
10,CN1CCN(c2ccc(C(=O)Nc3n[nH]c4ccc(Cc5cc(F)cc(F)c5)cc34)c(NC3CCOCC3)c2)CC1 [Entrectinib],87.5 ± 7%
11,CN1C(=O)C(Cc2c[nH]c3ccccc23)NC1=S (stereo unspecified) [Necrostatin-1],106 ± 9.9%
12,C[C@H]1Oc2cc(cnc2N)-c2c(nn(C)c2C#N)CN(C)C(=O)c2ccc(F)cc21,115 ± 8.8%
13,C[C@@H](Oc1cc(-c2cnn(C3CCNCC3)c2)cnc1N)c1c(Cl)ccc(F)c1Cl,107 ± 16%
14,COc1cc(OC)c(C=C2C(=O)Nc3ccccc32)c(OC)c1,104 ± 6.9%
15,CNC(=O)CN1CCC(Oc2cc3c(Nc4cccc(Cl)c4F)ncnc3cc2OC)CC1 [AZD8931 (Sapitinib)],104 ± 6.3%
16,O=C1Nc2cc(Br)ccc2/C1=C1/Nc2ccccc2/C1=N\O,109 ± 2.3%
17,CC(C)(C)c1ccc(S(=O)(=O)/C=C/C#N)cc1,108 ± 16%
18,Cc1ccc2c(Nc3ccc(Cl)cc3)nccc2c1Nc1ncccc1-c1ncnc2nc[nH]c12 [B-Raf inhibitor 1],98.9 ± 11%
